# Measured values taken from PubChem BioAssay (NCI).
# The panel holds about 83,000 compounds, 20% with a hit somewhere; the sample as a whole holds those more often.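 Values shown are percent growth following 48 h exposure of cells in 96-well plates to a single concentration of compound; below 10 was considered active.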 Values without a mark were called inactive. Active and inactive are the calls of the source.
# Key:
# Experiment in all cases: NCI-60 one-dose screen, 48 h (100 = growth as untreated, 0 = no growth, -100 = all killed)
# Conditions in all cases: 10 µM unless noted
# NCI-H23 lung = system: NCI-H23 lung
# NCI-H226 lung = system: NCI-H226 lung
# NCI-H322M lung = system: NCI-H322M lung
# HOP-62 NSCLC = system: HOP-62 NSCLC
# NCI-H522 lung = system: NCI-H522 lung
# A549/ATCC NSCLC = system: A549/ATCC NSCLC
# 786-0 renal = system: 786-0 renal
# COLO 205 colon = system: COLO 205 colon
# DU-145 prostate = system: DU-145 prostate
# K-562 leukemia = system: K-562 leukemia
# MALME-3M melanoma = system: MALME-3M melanoma
# MDA-MB-231 breast = system: MDA-MB-231 breast
# RXF 393 renal = system: RXF 393 renal
# SF-268 CNS = system: SF-268 CNS
# SF-295 CNS = system: SF-295 CNS
# SF-539 CNS = system: SF-539 CNS
# UACC-257 melanoma = system: UACC-257 melanoma
# M14 melanoma = system: M14 melanoma
# HOP-92 NSCLC = system: HOP-92 NSCLC
# NCI-H460 lung = system: NCI-H460 lung
Structure (SMILES),growth (NCI-H23 lung),growth (NCI-H226 lung),growth (NCI-H322M lung),growth (HOP-62 NSCLC),growth (NCI-H522 lung),growth (A549/ATCC NSCLC),growth (786-0 renal),growth (COLO 205 colon),growth (DU-145 prostate),growth (K-562 leukemia),growth (MALME-3M melanoma),growth (MDA-MB-231 breast),growth (RXF 393 renal),growth (SF-268 CNS),growth (SF-295 CNS),growth (SF-539 CNS),growth (UACC-257 melanoma),growth (M14 melanoma),growth (HOP-92 NSCLC),growth (NCI-H460 lung)
COc1ccc(-c2ccc(SCC(=O)NCCc3ccc(S(N)(=O)=O)cc3)nn2)cc1,64.2%,77%,96.2%,81.3%,70%,86.6%,85.8%,95.4%,96.1%,54.1%,89.3%,92.6%,80.2%,103%,84.9%,88.7%,55.3%,99.7%,–,–
Nc1n[nH]c2cccc(C#Cc3cccc(NC(=O)c4cccc(Cl)c4)c3)c12,38.2%,45.8%,49.1%,33.6%,11.4%,24.7%,11.2%,19.2%,55.8%,–,46.4%,9.79% (active),-14.7% (active),41.1%,15.3%,8.74% (active),48.5%,15.9%,9.55% (active),–
COc1ccc(-c2nnc3ccc(N/N=C/c4ccc(O)cc4)nn23)cc1,32.5%,77.5%,61.9%,–,46.7%,58.5%,22.9%,56.5%,51.9%,–,64.2%,60.6%,42.7%,35.8%,43.6%,36.4%,82.3%,56.4%,31.3%,44.3%
Cn1cc(-c2cc(N)n3nc(-c4cn(C)c5ncc(Br)cc45)cc3n2)c2cc(Br)cnc21,-31.1% (active),78%,69.1%,48.3%,51.2%,-22.3% (active),-40.8% (active),12.3%,5.43% (active),-41.6% (active),-66.6% (active),6.75% (active),23.1%,50%,-63.5% (active),-83.4% (active),60.3%,-64.7% (active),–,–
O=C1NC(=O)/C(=C/c2ccccc2OCc2cc3ccccc3nc2Cl)S1,68.8%,75.4%,79.4%,33.6%,79.1%,76.9%,78.2%,117%,90.5%,84.6%,82.8%,64.2%,72.8%,58.7%,72%,70.8%,89.4%,120%,–,–
CCOC(=O)C1=C(N)N(c2ccccc2)C2=C(C(=O)CC(C)(C)C2)C1c1ccc(Cl)cc1Cl (centres undefined),34.5%,24.4%,56.8%,–,35.3%,26.9%,34.3%,9.03% (active),46%,13%,27.9%,–,21.2%,52.1%,23.6%,33.3%,35%,41.3%,-0.322% (active),18.3%
COc1ccc(-c2ccnc(SCc3cc4ccccc4[nH]c3=O)n2)cc1OC,15.6%,-23.1% (active),-51.5% (active),-53.5% (active),-21.2% (active),11.7%,-25.4% (active),4.51% (active),36.4%,62.9%,8.86% (active),-51.8% (active),-30.4% (active),23%,-78.3% (active),-84.7% (active),29.5%,45.4%,–,–
CCCCc1c(Nn2cnnn2)no[n+]1[O-],56.2%,82%,66.7%,81.6%,-21.9% (active),66.4%,56.2%,60.8%,56.2%,28.2%,68.7%,49.3%,39.5%,82.2%,56.9%,57%,68.5%,68.1%,46.4%,–
O=C(NN1C(=O)/C(=C/C=C/c2ccc([N+](=O)[O-])o2)SC1=S)c1ccc(Cl)cc1,-86.7% (active),-97.1% (active),-100% (active),-98.8% (active),-88.8% (active),-86.7% (active),-82.3% (active),-94.8% (active),-100% (active),3.88% (active),-96% (active),-97.5% (active),-92.1% (active),-86.4% (active),-91.9% (active),-95.2% (active),-93.3% (active),-68.7% (active),–,–
O=C(/C=C/c1ccc(O)c(O)c1)NC1CCOC1O (centres undefined),104%,120%,105%,–,75.6%,99.4%,97.2%,105%,108%,88.3%,103%,99.1%,125%,99.6%,101%,95.7%,102%,108%,91.5%,116%
Cc1ccc(Cc2cnc(NC(=O)c3ccc(/C=C4\SC(=S)N(C)C4=O)cc3)s2)cc1,41.3%,52.5%,35.9%,–,-22.8% (active),43.2%,37.8%,24.4%,26.1%,23.3%,25.2%,41.4%,29.4%,38.6%,8.52% (active),12.7%,30.4%,20.5%,48.4%,39.6%
CC(=O)OC[C@@]1(C)C2CC[C@]3(C)C(CC=C4C5CC(C)(C)CC[C@]5(C(=O)Nc5cccc(C)c5)CC[C@]43C)[C@@]2(C)C[C@@H](OC(C)=O)[C@@H]1OC(C)=O (some centres undefined),45%,39%,65.9%,40.4%,40.3%,40.7%,53.4%,45.7%,48.3%,21.5%,61.3%,67.7%,85.4%,56.2%,27.4%,42%,24.7%,49.8%,50.8%,–
Cc1cccc(NC(=O)[C@]23CCC(C)(C)CC2C2=CCC4[C@@]5(C)C[C@@H](O)[C@H](O)[C@@](C)(CO)C5CC[C@@]4(C)[C@]2(C)CC3)c1 (some centres undefined),-27.7% (active),-17.8% (active),51.6%,–,10.8%,21.1%,22.7%,-31.7% (active),32.2%,15.5%,28.3%,-19.1% (active),-49% (active),41%,4.56% (active),-2.33% (active),39.8%,36.1%,-24.8% (active),-18.3% (active)
CC1(C)CC[C@]2(C(=O)Nc3ccc(F)cc3)CC[C@]3(C)C(=CCC4[C@@]5(C)C[C@@H](O)[C@H](O)[C@@](C)(CO)C5CC[C@]43C)C2C1 (some centres undefined),49.8%,25.5%,72.7%,–,32.8%,28.5%,51.1%,0.244% (active),59.7%,18%,60.7%,27.8%,-6.8% (active),52.6%,26.1%,49.7%,27.7%,46.6%,-1.23% (active),30.8%
O=C(O)c1ccc(-c2ccc(/C=N/NC(=O)c3[nH]c4ccc(Br)cc4c3-c3ccccc3)o2)cc1,18.3%,44.3%,37.5%,–,-33.8% (active),49.5%,19.5%,29.3%,38.8%,7.51% (active),34.6%,–,-1.82% (active),10.5%,6.58% (active),-36.9% (active),45.5%,0.786% (active),-8.72% (active),7.72% (active)
COc1ccc(-c2nnc3ccc(N/N=C/c4ccc(C)cc4)nn23)cc1,50.7%,54.6%,85.3%,–,91%,33.4%,56.9%,79.9%,39.1%,–,91.3%,65.4%,62.2%,59.1%,56.9%,61.3%,106%,83.5%,18.9%,51.2%
